The results in this text go back to PubChem BioAssay (NCI).

Test in all cases: NCI-60 one-dose screen, 48 h (100 = growth as untreated, 0 = no growth, -100 = all killed)
Common to all, as to conditions: 10 µM unless noted

The subject of assay [1] is NCI-H23 lung.
For assay [2], the system named is NCI-H226 lung.
In assay [3] the test system is NCI-H322M lung.
For assay [4], the system named is HOP-62 NSCLC.
The test system of assay [5] is NCI-H460 lung.
The test system of assay [6] is HOP-92 NSCLC.
The subject of assay [7] is NCI-H522 lung.
In assay [8] the test system is A549/ATCC NSCLC.
Assay [9] has as its system 786-0 renal.
The subject of assay [10] is COLO 205 colon.

About 83,000 compounds went through this panel and 20% of them were active in at least one assay; those are over-represented in the sample as a whole.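 In brief: 96-well plates, 48 h treatment, single concentration, percent growth endpoint.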 Values without a mark were called inactive. Activity calls are given as the source filed them. The calls were made as follows: active = growth percent below 10; inactive = the rest.

As to `COc1cc(OC)c(C(=O)/C=C/c2cccc(C#N)c2)c(OC)c1`, the growth was -7.14% (active) in assay [1]; 3.93% (active) in assay [2]; -1.49% (active) in [3]; -9.93% (active) in assay [4]; 0.36% (active) in assay [5]; -5.88% (active) in assay [6]. The growth in [7] is -25.9% (active); in [8], 2.27% (active); in [9], 9.74% (active); in assay [10], -6.79% (active).
As for `Cc1oc2nc[nH]c(=O)c2c1C(=O)/C=C/c1ccc(Cl)cc1`, the growth in [1] is 39.7%; in assay [2] it was 94%; in assay [3], 45.2%; in assay [4], 6.15% (active); in assay [5] it was 21%; in assay [6] it was -4.23% (active). The growth was 17.5% in [7], 31.7% in assay [8], 29.7% in assay [9] and 70.8% in assay [10].
Consider `CN1CCN(c2ccc3cc(-c4nc5ccccc5[nH]4)c(=O)oc3c2)CC1`, for which the growth in [1] is 74.5%; in assay [2], 89%; in [3] it was 105%; in [4], 98%; in assay [5], 92.7%; in assay [6], 58.9%. For the same compound, the growth is 94.9% in assay [7], 90.3% in [8], 105% in assay [9] and 92.4% in [10].
Regarding `CCO/C=N/NC(=O)c1ccncc1`, the growth is 102% in assay [1]; 106% in [2]; 107% in assay [3]; 103% in assay [4]; 104% in assay [5]; 104% in assay [6]. Also, the growth in [7] was 98%; in [8], 106%; in assay [9] it was 105%; in [10], 110%.
On to `COc1ccc([N+](=O)[O-])c(/C=C/C(=O)c2ccccn2)c1`, for which the growth is 91.3% in assay [1]; 84.2% in assay [2]; 83.4% in assay [3]; 78.5% in assay [4]; 89.4% in assay [5]; 66.9% in [6]. The growth in assay [7] was 90.1%; in [8], 87.8%; in assay [9], 93.4%; in assay [10], 89.1%.
In the case of `CCC#CC[C@H]1C/C=C2/C(=O)C=C[C@@H]2C/C=C\CCCC(=O)O1`, the growth in assay [1] is 20.4%; in assay [2], -26.6% (active); in [3] it was 45.4%; in [4], -3.46% (active); in assay [5], -38.1% (active); in [6], -5.7% (active). In addition, the growth in [7] was -29% (active); in assay [8], 0.732% (active); in assay [9], -37.9% (active); in [10], -22.7% (active).
Consider `CCOC(=O)C(Cc1ccccc1)n1c(O)c(C=Nc2ccc(C(=O)OCCN(CC)CC)cc2)sc1=O` (stereo not given), for which the growth in [1] is 102%; in assay [2], 96.7%; in assay [3], 94.4%; in assay [4] it was 103%; in [5], 99.3%; in [6], 84.2%. Besides, the growth was 85.7% in assay [7], 74.4% in assay [8], 90.8% in [9] and 95.5% in assay [10].
As for `CN(C)c1ccc(C2CC(c3ccccc3)=NN2/C=C2\SC(=O)NC2=O)cc1` (stereo not given), the growth in assay [1] is 88.7%; in assay [2], 90.4%; in assay [3], 87.4%; in assay [4], 94.5%; in [5], 67.2%; in [6], 91.5%. Also, the growth in assay [7] is 90%; in [8], 70.1%; in assay [9] it was 90.5%; in assay [10], 110%.
As for `CCNCc1ccncc1`, the growth in [1] is 105%; in assay [2], 103%; in assay [3] it was 104%; in assay [4] it was 104%; in assay [5], 102%; in [6], 107%. Also, the growth is 91% in assay [7], 99.4% in assay [8], 97.7% in assay [9] and 106% in assay [10].
On to `CCCCC(N)(C(=O)O)C1CCCC1` (stereo not given), for which the growth in assay [1] is 106%; in assay [2], 101%; in assay [3] it was 101%; in [4] it was 112%; in assay [5] it was 107%; in assay [6], 102%. The growth in [7] is 102%; in assay [8] it was 94.4%; in assay [9], 96%; in assay [10], 123%.
As for `CCN(CC)CCC(=O)c1cccc2ccccc12`, the growth in assay [1] was 95.3%; in assay [2], 104%; in assay [3], 103%; in assay [4] it was 112%; in assay [5], 110%; in assay [6], 99.4%. Moreover, the growth in [7] is 9.95% (active); in assay [8] it was 98.6%; in assay [9], 102%; in assay [10], 124%.
For `Nc1c(C(=O)Nc2cccc(C(F)(F)F)c2)sc2nc3c(cc12)CCCCC3`, the growth in assay [1] is 3.46% (active); in assay [2], 11.3%; in assay [3] it was -5.26% (active); in [4] it was 3.07% (active); in [5], 10.3%; in assay [6], 17.5%. For the same compound, the growth was 20% in assay [7], -18.4% (active) in [8], -62.8% (active) in [9] and 65.1% in [10].
`CCCCCCCCCCn1cc[n+](C)c1`: the growth in assay [1] is 28.8%; in [2], 30.4%; in assay [3], 57.1%; in assay [4] it was 38.2%; in assay [5], 23.6%; in assay [6] it was 51.9%. In addition, the growth is -19.9% (active) in assay [7], 32.6% in [8], 47.8% in [9] and 8.8% (active) in [10].
Consider `O=C(/C=C/c1ccccc1)n1c(-c2ccc(Cl)cc2)nc2ccccc21`, for which the growth in assay [1] was -24.5% (active); in [2] it was -55.3% (active); in assay [3], 45%; in assay [4] it was -48.8% (active); in assay [5], 0.538% (active); in assay [6], -39.4% (active). Also, the growth is -72.4% (active) in [7], -4.99% (active) in [8], -17.7% (active) in assay [9] and -60.8% (active) in assay [10].
